Results from PubChem BioAssay (NCI).
Compounds without any hit were thinned out: in the full panel of roughly 83,000, 20% have a hit.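 Values shown are percent growth following 48 h exposure of cells in 96-well plates to a single concentration of compound; below 10 was considered active.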 Active and inactive are the calls of the source.

Each compound was assayed on HL-60(TB) leukemia (assay: NCI-60 one-dose screen, 48 h (100 = growth as untreated, 0 = no growth, -100 = all killed)). Settings: 10 µM unless noted.

Row | SMILES | growth
1 | COc1cc(CNC(=O)/C=C/C=C/c2ccc3c(c2)OCO3)ccc1OCc1cn(-c2ccc(C)c(C)c2)nn1 | 84.4% (inactive)
2 | COC(=O)c1ccc2[nH]c(O)c(C(=Nc3ccc(N(C)C(=O)CN4CCN(C)CC4)cc3)c3ccc4c(c3)OCO4)c2c1 | -34.9% (active)
3 | CCOC(=O)C1(Cc2ccccc2)CCN(Cc2cccc(OC)c2O)CC1 | -11.6% (active)
4 | Oc1c(C(Nc2cccc3ccccc23)c2ccccc2)ccc2cccnc12 (stereo unspecified) | -37.4% (active)
5 | COc1cc(CNC(=O)CCCCC[P+](c2ccccc2)(c2ccccc2)c2ccccc2)c(OC)c2c1OCO2 | -2.75% (active)
6 | CC(C)(C)CC1(C)NC(=O)NC1=O (stereo unspecified) | 114% (inactive)
7 | Fc1ccc(-c2nn(-c3ccccc3)cc2-c2nc3ccccc3o2)cc1 | 77.3% (inactive)
8 | Oc1c(Cl)cc(Cl)cc1/C=N/Nc1nnc(N/N=C/c2cc(Cl)cc(Cl)c2O)c2ccccc12 | -24% (active)
9 | CN(C)CCNc1nc2ccccc2c2c(=O)c3cc(F)ccc3sc12 | 38.1% (inactive)
10 | Cc1cc(Cl)nc(N(CCCNc2ccnc3cc(Cl)ccc23)Cc2cccs2)n1 | -41.4% (active)
11 | C#Cc1nc2ccccc2c(=O)[nH]1 | -42.4% (active)
12 | C#CCOc1cccc(Nc2ncnc3ccc(NC(=O)CCl)cc23)c1 | -58.4% (active)
13 | COc1nc2c(cc1S(=O)(=O)c1ccccc1)CCc1c-2cnn1-c1cccc(Cl)c1 | 65.2% (inactive)
14 | O=C1N(Cc2ccccc2Cl)c2ccccc2C12NN=C(c1cccc(Cl)c1)S2 (stereo unspecified) | 28.7% (inactive)
15 | O=C1NC(c2ccc(Cl)c(Cl)c2)=C/C1=C\c1ccccc1 | 94.1% (inactive)
16 | C=CCn1c(C)nc2cc(Nc3nc(Nc4ccc5nc(C)n(CC=C)c5c4)c4ccccc4n3)ccc21 | -52% (active)
